Where “and” joins values, the source holds several entries; their conditions need not be identical. Equal values may be shown once. Results filed as inconclusive are left out. A structure can be active in one record and inactive in another. Calls of active or inactive are those of the source. How the source made its calls: active means hit-call score of the fitted dose curve at least 0.9, where 1 is the maximum; inconclusive means response in the unintended direction; inactive means score below 0.9.

Test [1] is described as follows: TOX21_p53_BLA_p2_viability: Viability Assessment in the Tox21 HCT-116 p53 Agonism Beta-lactamase Assay, Phase 2 (AID 2283591).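 Further: compound exposure lasted 16 h at 37 °C; actives lower the ATP signal meaning cytotoxicity.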 In short, it runs like this:
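HCT116 p53-bla cells, 4000/well, dosed after 5 h plating (217-fold dilution of DMSO stocks) and incubated 16 h at 37C. Viability taken as cellular ATP by CellTiter-Glo luminescence after 30 min RT; signal loss marks cytotoxicity.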

For test [2], the target named is Cellular tumor antigen p53 (Homo sapiens) (UniProt P04637). Description: TOX21_p53_BLA_p2_ratio: Tox21 HCT-116 p53 Agonism Beta-lactamase Assay, Ratio, Phase 2 (AID 2283592). In short, it runs like this:
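Ratio endpoint: beta-lactamase cleavage of CCF4-AM, blue (460 nm) over green (530 nm). HCT116 reporter line; 16 h treatment, 37C; substrate 2 h RT.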

Test [3] can be described thus: TOX21_p53_BLA_p3_viability: Viability Assessment in the Tox21 HCT-116 p53 Agonism Beta-lactamase Assay, Phase 3 (AID 2283593).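 Further: cells exposed to compound for 16 h before reading.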 In short, it runs like this: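 HCT116 cells, 4000/well, dosed 5 h after plating by pin transfer (217-fold dilution from DMSO stock) and incubated 16 h at 37C, 5% CO2. Viability read as ATP luminescence with CellTiter-Glo after 30 min at room temperature.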

The nature of test [4]: TOX21_p53_BLA_p4_viability: Viability Assessment in the Tox21 HCT-116 p53 Agonism Beta-lactamase Assay, Phase 4 (AID 2283597).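 Further: hits lower the luminescence signal meaning cytotoxicity.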 In short, it runs like this:
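Cytotoxicity was inferred from loss of CellTiter-Glo luminescence. HCT116 cells had been dosed with compounds after 5 h plating, incubated 16 h at 37C and 5% CO2, and exposed to the CCF4-AM substrate for 2 h.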

The nature of test [5]: TOX21_p53_BLA_p5_viability: Viability Assessment in the Tox21 HCT-116 p53 Agonism Beta-lactamase Assay, Phase 5 (AID 2283600). The method, boiled down: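 Luciferase-coupled ATP quantitation of cells treated for 16 h (37C, 5% CO2) with test chemicals delivered in DMSO via a 217-fold dilution; 4000 cells/well; reagent incubated 30 min at room temperature before luminescence reading.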

Test [6] has as its target Cellular tumor antigen p53 (Homo sapiens) (UniProt P04637). Nature of the test: TOX21_p53_BLA_p4_ratio: Tox21 HCT-116 p53 Agonism Beta-lactamase Assay, Ratio, Phase 4 (AID 2283601). The method, boiled down:
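HCT-116 p53 beta-lactamase reporter cells (4000/well) preincubated 5 h, then compound (217-fold dilution of DMSO stock) for 16 h at 37C. CCF4-AM substrate added 2 h at room temperature; 460/530 nm emission ratio fitted upward versus DMSO.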

Test [7] shares this target. Description: TOX21_p53_BLA_p3_ratio: Tox21 HCT-116 p53 Agonism Beta-lactamase Assay, Ratio, Phase 3 (AID 2283596). In short, it runs like this: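 Cells were seeded at 4000/well, rested 5 h at 37C, then dosed with DMSO compound solutions (217-fold dilution) for 16 h. CCF4-AM substrate was loaded for 2 h at room temperature, and the 460/530 nm emission ratio was fitted for gain of signal versus DMSO.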

For test [8] the target is unchanged. Description: TOX21_p53_BLA_p5_ratio: Tox21 HCT-116 p53 Agonism Beta-lactamase Assay, Ratio, Phase 5 (AID 2283599). In short, it runs like this:
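HCT-116 p53-bla cells (4000/well) plated 5 h, dosed with compound (217-fold DMSO dilution) for 16 h at 37 C; CCF4-AM substrate 2 h at room temperature. Activity is the 460/530 nm emission ratio (405 nm excitation), fitted in gain-of-signal direction versus DMSO.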

Test [9] in a line: ATG_XTT_Cytotoxicity: Cytotoxicity Assessment in the Attagene TRANS-FACTORIAL HepG2 Assay (AID 2283584). The method, boiled down:
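HepG2 human liver cells, transiently transfected with multiple GAL4-UAS reporter units, were dosed and read at 24 h by XTT as cell number. Loss of signal was fitted relative to DMSO negative control baseline.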

Sequence of Cellular tumor antigen p53 (Homo sapiens) (P04637 whole entry, looked up): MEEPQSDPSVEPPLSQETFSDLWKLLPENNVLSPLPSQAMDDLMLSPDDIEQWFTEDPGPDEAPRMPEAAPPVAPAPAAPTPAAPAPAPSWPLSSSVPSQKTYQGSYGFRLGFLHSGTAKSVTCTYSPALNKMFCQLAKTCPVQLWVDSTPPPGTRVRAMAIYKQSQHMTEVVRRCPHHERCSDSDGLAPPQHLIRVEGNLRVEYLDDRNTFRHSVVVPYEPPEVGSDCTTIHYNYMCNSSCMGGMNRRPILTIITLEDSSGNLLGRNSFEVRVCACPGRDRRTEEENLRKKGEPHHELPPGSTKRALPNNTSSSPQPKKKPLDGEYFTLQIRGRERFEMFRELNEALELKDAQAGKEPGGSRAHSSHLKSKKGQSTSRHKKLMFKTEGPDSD

For the compound `CC(C)C1CCC(O)CC1` (stereo not given), the call in test [1], in test [2], in test [3], in [4], in test [5] and in test [6] was inactive.

For the compound `C=CC(=O)OCCOCCOCC`, the call in [1], in test [2], in test [7], in [8], in test [5] and in [6] was inactive.

Regarding `CCCCCCCCC=O`, the compound was classed as inactive in [9], in [7] and in test [5].

In the case of `Cc1ccc(S)cc1`, the outcome in test [1], in test [2], in [3], in [7], in test [8] and in test [5] was inactive.

On to `CNC(=O)Oc1ccc2c(c1)[C@]1(C)CCN(C)[C@@H]1N2C`, for which the compound was classed as inactive in [1], in test [2], in test [3], in [7], in test [8] and in test [5]. Moreover, the result in test [6] was inactive.

Consider `CN(CCOc1ccc(CC2SC(=O)NC2=O)cc1)c1ccccn1` (stereo not given), for which the compound was classed as inactive in test [1], in test [2], in test [3], in test [7], in test [4] and in test [8]. For the same compound, the result in [6] was inactive.

As to `O=Nc1ccc(Nc2ccccc2)cc1`, the result in [1], in [3] and in test [5] was inactive. Besides, the concentration at half-maximal activity (AC50) in [3] is 67 µM (active); in test [7], 77.1 µM (active) and 61.3 µM (active); in [4], 85.3 µM (active) and 75.2 µM (active); in test [8], 77.5 µM (active) and 46.3 µM (active); in [6], 76.2 µM (active) and 63 µM (active).

As to `CC(C)[C@H]1CC[C@@H](C)CC1=O`, the compound was classed as inactive in [1], in test [2], in test [3], in test [8] and in test [5].

Turning to `CC(=O)O[C@]1(C(C)=O)CC[C@H]2[C@@H]3C[C@H](C)C4=CC(=O)CC[C@]4(C)[C@H]3CC[C@@]21C`, the compound was classed as inactive in test [1], in test [2], in test [3], in test [7], in [4] and in test [8]. For the same compound, the outcome in test [6] was inactive.

For `CCCc1c(OCCCOc2ccc(OCC(=O)O)cc2)ccc(C(C)=O)c1O`, the concentration at half-maximal activity (AC50) in [1] is 57 µM (active); in test [2] it was 63.8 µM (active); in [4] it was 46.1 µM (active); in [8] it was 66.6 µM (active); in [5], 65.8 µM (active); in [6], 69.2 µM (active). The compound was called inactive in test [3] and in [7].

Consider `CCCCCCCCCCCCN`, for which the AC50 in test [1] was 51.6 µM (active); in test [2], 85 µM (active); in test [3], 80.4 µM (active) and 66.7 µM (active); in test [4], 62.2 µM (active); in test [8], 83.1 µM (active); in [5], 84.5 µM (active). Besides, the concentration at half-maximal activity (AC50) in test [6] was 86.1 µM (active). In addition, the compound was classed as inactive in test [1], in test [2], in test [7], in test [8], in test [5] and in test [6].

Regarding `O=Cc1ccc(F)cc1`, the result in test [1], in [2], in test [4], in test [5] and in test [6] was inactive.

Regarding `O=S(=O)(O)c1cccc2c(S(=O)(=O)O)cccc12`, the compound was called inactive in [9], in test [7] and in test [6].

In the case of `OC1OC[C@@H](O)[C@H](O)[C@H]1O` (stereo not given in full), the result in test [1], in test [2], in test [3], in [7], in test [8] and in [5] was inactive.

Consider `O=C(O)COCCN1CCN(C(c2ccccc2)c2ccc(Cl)cc2)CC1` (stereo not given), for which the outcome in test [1], in test [2], in [3], in test [7], in test [4] and in test [8] was inactive. The compound was called inactive in test [5] and in test [6].

Consider `C=CCOc1nc(OCC=C)nc(OCC=C)n1`, for which the outcome in test [9], in [5] and in test [6] was inactive.

With `CCCCCCCCCCCCCC(=O)O`, the compound was called inactive in test [1], in test [2], in test [3], in [7], in [4] and in [8]. The call in test [5] and in test [6] was inactive.

For the compound `N#Cc1ccccc1`, the result in test [1], in test [2], in test [3], in test [7], in test [8] and in [5] was inactive. In addition, in [6], the outcome was inactive.

`C[C@]12CC[C@H]3[C@@H](CCC4=CC(=O)CC[C@@]43C)[C@@H]1CC[C@@H]2C(=O)CO`: the compound was classed as inactive in [1], in test [2], in test [3], in test [7], in test [4] and in [8]. Also, the call in test [5] and in test [6] was inactive.

In the case of `NCCNCCN`, the compound was classed as inactive in [1], in [2], in [3], in test [7], in [4] and in test [8]. The compound was classed as inactive in [5] and in test [6].

`CCCCC(CC)COCCC#N` (stereo not given): the result in test [1], in [2], in test [4], in test [8] and in [5] was inactive.

As to `CCCC(=O)c1cc(O)c(O)cc1O`, the compound was called inactive in test [1], in test [2], in test [3], in test [7], in [4] and in [8]. Further, the call in test [5] and in test [6] was inactive.

For `CC(=O)Nc1ccccc1O`, the result in test [1], in test [2] and in test [6] was inactive.

On to `CN(C)CCCN`, for which the compound was called inactive in test [1], in [2], in test [7], in [4], in test [8] and in [5]. In test [6], the outcome was inactive.

Turning to `CC(C)OP(=O)(CP(=O)(OC(C)C)OC(C)C)OC(C)C`, the compound was classed as inactive in test [1], in [2], in test [3], in [7], in test [8] and in [6].

Regarding `Nc1ccc(S(N)(=O)=O)cc1`, the result in test [1], in [2], in test [3], in test [7], in test [8] and in [5] was inactive. The result in [6] was inactive.

`C=CC(C)(CCC=C(C)C)OC=O` (stereo not given): the compound was called inactive in test [1], in test [2], in test [7] and in [6].

Turning to `C[C@H]1C[C@H]2[C@@H]3CCC4=CC(=O)C=C[C@]4(C)[C@@]3(F)[C@@H](O)C[C@]2(C)[C@@]1(O)C(=O)COP(=O)(O)O`, the call in [1], in test [2], in test [3], in test [7], in [4] and in test [5] was inactive. Further, the result in test [6] was inactive.

On to `CN(C)C(=N)N=C(N)N`, for which the outcome in [1], in [2], in test [3], in [7], in [4] and in [8] was inactive. Besides, the compound was classed as inactive in [5] and in test [6].

Turning to `COCCCOc1ccnc(CS(=O)c2nc3ccccc3[nH]2)c1C` (stereo not given), the result in test [1], in [2], in [3], in test [7], in test [4] and in test [8] was inactive. Also, the call in test [5] and in test [6] was inactive.

Consider `O=C1C(c2[nH]c3ccc(S(=O)(=O)O)cc3c2O)=Nc2ccc(S(=O)(=O)O)cc21`, for which the compound was called inactive in test [1], in test [2], in test [3], in test [7], in test [4] and in test [8]. In addition, the compound was classed as inactive in test [5] and in test [6].

For `CC(C)=CCC/C(C)=C/COC=O`, the result in [1], in [2], in test [4], in test [8], in test [5] and in test [6] was inactive.

As for `CC1CC(OC(=O)c2ccccc2O)CC(C)(C)C1` (stereo not given), the result in test [1], in [2], in test [3], in test [7], in test [4] and in test [8] was inactive. Besides, the result in [5] and in test [6] was inactive. Also, the AC50 in test [3] was 22.5 µM (active).

In the case of `CCN(CC)c1ccc(C(=C2C=CC(=[N+](CC)CC)C=C2)c2ccc(S(=O)(=O)O)cc2S(=O)(=O)[O-])cc1`, the AC50 in test [1] is 26.5 µM (active); in test [3], 23.1 µM (active); in [4], 46.1 µM (active); in test [5] it was 36.1 µM (active). Besides, the outcome in test [2] and in test [7] was inactive.

`CO[Si](C)(OC)c1ccccc1`: the result in [1], in test [2], in test [3], in test [7], in [4] and in test [5] was inactive. The outcome in test [6] was inactive.

As for `COCCOCCOCCOCCOCCO`, the compound was called inactive in [1], in test [2], in test [3], in test [7], in test [8] and in [6].

As for `O=c1[nH]nnc2ccccc12`, the compound was called inactive in test [1], in test [2], in test [3], in [7], in test [4] and in test [8]. The compound was classed as inactive in [5] and in test [6].

Broadly, the AC50 is the midpoint of the concentration-response curve, whichever way the signal moves.

For the origin of these results see PubChem BioAssay (EPA / NIEHS).
